This note sets out measurements from PubChem BioAssay (NCATS).

Where “and” joins values, the source holds several entries; their conditions need not be identical. Equal values may be shown once. Records with an inconclusive call do not appear. Calls of active or inactive are those of the source. Calls follow the shape of the full dose curve.
Potency is read from the fitted curve at half-maximal effect.

This test can be described thus: Primary qHTS to identify inhibitors of SARS-CoV-2 cell entry (AID 1645846). Also: nearly all actives have a fitted effect of over 45% in size. The conditions noted are these: SARS-CoV-2 pseudovirus cell entry assay, luminescence; activity change, negative = inhibition: at 57.1 µM (top of the series) unless noted; series mostly up to 57.1 µM. In a few lines:
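HEK293 cells stably expressing human ACE2, pre-treated 1 h with compound, then infected with MLV particles pseudotyped with Wuhan-Hu-1 spike (C-terminal 19-aa truncation). Luciferase luminescence after 48 h at 37 °C, normalised to spike PP and bald PP.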
For orientation: qHTS replaces the single test concentration by a dilution series.
Consider `CCCCCCCC(=O)OCC(O)CO` (configuration not stated), for which the activity change, negative = inhibition is -24.7%.

Turning to `COc1ccc2c(c1)CC[C@@H](CN(C)CC(=O)O)[C@H]2c1ccccc1`, the Potency result is “inactive”. `CCOc1cc2ncc(C#N)c(Nc3ccc(OCc4ccccn4)c(Cl)c3)c2cc1NC(=O)/C=C/CN(C)C`: the Potency is 8.91 µM (active) and 2.51 µM (active). In the case of `CC1(C)CCC(c2ccc(Cl)cc2)=C(CN2CCN(c3ccc(C(=O)NS(=O)(=O)c4ccc(N[C@H](CCN5CCOCC5)CSc5ccccc5)c(S(=O)(=O)C(F)(F)F)c4)cc3)CC2)C1`, the Potency result was “inactive”. Still for that read-out and setting: the entry for `NC(CO)C(=O)NNCc1ccc(O)c(O)c1O` (configuration not stated) is “inactive”; for `COc1cc2nccc(Oc3ccc(NC(=O)Nc4cc(C)on4)c(Cl)c3)c2cc1OC` it is 14.1 µM (active).

On to `CC(C)c1onc(-c2c(Cl)cccc2Cl)c1COc1ccc(/C=C/c2cccc(C(=O)O)c2)c(Cl)c1`, for which the Potency result is “inactive”. `CC(C)(C)COc1ccc(-n2cc(C(=O)O)cn2)cc1C#N`: the activity change, negative = inhibition is -72.8%. Consider `CC(C)CC(=O)Nc1n[nH]c2c1CN(C(=O)C1CCN(C)CC1)C2(C)C`, for which the Potency is 5.62 µM (active). Still for that read-out and setting: the figure for `O=c1cc(CN2CCOCC2)occ1OCCCCCSc1ccnc2cc(C(F)(F)F)ccc12` is 10 µM (active). Consider `O=C(Nc1ccc(F)c(C(F)(F)F)c1)Nc1nnc(-c2ccncc2)s1`, for which the activity change, negative = inhibition is -21.1%.

For `Cc1cn(-c2cc(NC(=O)c3ccc(C)c(Nc4nccc(-c5cccnc5)n4)c3)cc(C(F)(F)F)c2)cn1`, the activity change, negative = inhibition is -29.3%. Still for that read-out and setting: the figure for `O=C(O)[C@@H](c1ccc(OCc2ccc3ccccc3n2)cc1)C1CCCC1` is -23.5%.

As to `CC1=C(C/C=C(\C)CCC[C@H](C)CCC[C@H](C)CCCC(C)C)C(=O)c2ccccc2C1=O`, the Potency result was “inactive”. For `CC[C@@H]1C(=O)N(C)c2cnc(Nc3ccc(C(=O)NC4CCN(C)CC4)cc3OC)nc2N1C1CCCC1`, the activity change, negative = inhibition is -96.8%. For the compound `COc1cc(C)c(Sc2cnc(NC(=O)c3ccc(CNC(C)C(C)(C)C)cc3)s2)cc1C(=O)N1CCN(C(C)=O)CC1` (configuration not stated), the Potency is 12.6 µM (active). Still for that read-out and setting: the figure for `Nc1nc(Nc2ccc(S(N)(=O)=O)cc2)nn1C(=O)c1c(F)cccc1F` is 1 µM (active).

Take `COc1c(C)cnc(Cn2cnc3c(Cl)nc(N)nc32)c1C`: the activity change, negative = inhibition was -96.5%. `CN(C)c1ccc(Nc2nc(N)n(C(=O)c3c(F)cccc3F)n2)cc1`: the Potency was 12.6 µM (active). For the compound `COc1cc(Nc2ncc(F)c(Nc3ccc4c(n3)NC(=O)C(C)(C)O4)n2)cc(OC)c1OC`, the Potency result was “inactive”. In the case of `Cc1c(C)c2c(c(C)c1OC(=O)c1cccnc1)CC[C@@](C)(CCC[C@H](C)CCC[C@H](C)CCCC(C)C)O2`, the Potency entry is “inactive”. The same measure, in the same setting: the figure for `O=c1cc(N2CCOCC2)oc2c(-c3cccc4c3sc3ccccc34)cccc12` is 7.94 µM (active). For `CCCCOCCOc1nc(-c2ccc(C(=O)O)c(F)c2)sc1C`, the activity change, negative = inhibition was -25.8%. Regarding `Nc1ccccc1NC(=O)c1ccc(CNC(=O)OCc2cccnc2)cc1`, the Potency entry was “inactive”.

For the compound `COc1cc(OC2CCN(C)CC2)ccc1Nc1ncc2c(n1)n(C1CCCC1)c(=O)n2C`, the Potency was 28.2 µM (active). For `Cc1ccc(C(=O)N(CCCN)[C@@H](c2nc3cc(Cl)ccc3c(=O)n2Cc2ccccc2)C(C)C)cc1`, the activity change, negative = inhibition is -95.6%.

On to `Nc1ccccc1NC(=O)c1ccc(CNc2nccc(-c3cccnc3)n2)cc1`, for which the Potency entry was “inactive”. `COc1ccccc1[C@H](c1cccc2ccccc12)[C@@](C)(C#N)C(=O)N1CCC(c2cccc(C(F)(F)F)c2)CC1`: the activity change, negative = inhibition is -3.93%. For `CCCn1c(=O)c2[nH]c(C34CC5CC3C[C@@H](C5)C4)nc2n(CCC)c1=O`, the activity change, negative = inhibition was -12.4%. With `CCCCCCCc1ccc(CCc2cccc(O)c2C(=O)O)cc1`, the activity change, negative = inhibition is -27.4%. As to `O=C(Nc1cccc(Cl)c1)Nc1ncc(CCNc2ncnc3ccsc23)s1`, the Potency was 3.16 µM (active). Same read-out and setting: the figure for `C=CC(=O)Nc1cccc(Oc2nc(Nc3ccc(N4CCN(C)CC4)cc3OC)ncc2Cl)c1` is 31.6 µM (active); for `Cn1cc(-c2ccc3nnc(C(F)(F)c4ccc5ncccc5c4)n3n2)cn1` it is “inactive”. As to `Nc1nc2c(ncn2CCC(CO)CO)c(=O)[nH]1`, the activity change, negative = inhibition was -17.9%. Turning to `S=C(SSC(=S)N1CCCCC1)N1CCCCC1`, the Potency is 1.12 µM (active). Regarding `O=C(O)CCC1CCC(c2cc(F)ccc2F)(S(=O)(=O)c2ccc(Cl)cc2)CC1` (configuration not stated), the activity change, negative = inhibition is -2.05%. Turning to `CN(C)CCCN=c1c2ccccc2n(C)c2[nH]c(=O)n(C)c(=O)c12`, the Potency is 31.6 µM (active).
